# Results filed as inconclusive are left out. Activity calls are given as the source filed them. The calls were made as follows, unless noted: active = hit-call score of the fitted dose curve at least 0.9, where 1 is the maximum; inconclusive = response in the unintended direction; inactive = score below 0.9.
# Legend:
# [1] = TOX21_PR_BLA_Followup_Agonist_viability: Viability Assessment in the Tox21 HEK293 Progesterone Receptor (PR) Agonism Beta-lactamase Follow-Up Assay (AID 2283935);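 also: signal loss means lower viability so actives are cytotoxic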
# In short: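 Run multiplexed with the beta-lactamase FRET read, this endpoint measures ATP by CellTiter-Glo luminescence (30 min, room temperature). PR-UAS-bla HEK293T cells received compound 6 hr after plating and were then incubated 16 hr at 37C in 2% stripped serum.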
# [2] = TOX21_PR_BLA_Followup_Antagonist_viability: Viability Assessment in the Tox21 HEK293 Progesterone Receptor (PR) Antagonism Beta-lactamase Follow-Up Assay (AID 2283936);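 also: cells exposed to compound with R5020 agonist for 16 h; hits lower the luminescence signal meaning cytotoxicity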
# In short: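 PR-UAS-bla HEK293T cells in medium with 2% charcoal-stripped FBS were treated with compounds plus R5020 for 16 hr at 37C. After the beta-lactamase read, CellTiter-Glo was added to the same wells and luminescence read after 30 min at room temperature.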
# [3] = TOX21_PR_LUC_Followup_Antagonist_viability: Viability Assessment in the Tox21 HEK293 Progesterone Receptor (PR) Antagonism Luciferase Follow-Up Assay (AID 2283940)
# In short: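 Viability counter-readout: cellular ATP measured by luciferase luminescence after 16 h compound exposure at 37C of HEK293-PR-A-luc cells, which had been cultured in charcoal-stripped serum and seeded 5 h beforehand.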
# [4] = TOX21_PR_LUC_Followup_Agonist_viability: Viability Assessment in the Tox21 HEK293 Progesterone Receptor (PR) Agonism Luciferase Follow-Up Assay (AID 2283941);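 also: loss of signal means cytotoxicity so actives lower viability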
# In short: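 Cytotoxicity counter-readout in the PR-A luciferase reporter line HEK293, with 16 h compound exposure at 37C after cells were cultured in charcoal-stripped serum. Cellular ATP quantified by CellTiter-Glo luminescence.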
# PGR (gene 5241) = PGR (gene 5241) (UniProt P06401); assay: TOX21_PR_BLA_Followup_Antagonist_ratio: Tox21 HEK293 Progesterone Receptor (PR) Antagonism Beta-lactamase Follow-Up Assay, Ratio (AID 2283934);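 also: PR-UAS-bla HEK293T cells stimulated with 1 nM R5020 agonist for 16 hr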
# Chain of PGR (gene 5241) (P06401 whole entry, looked up): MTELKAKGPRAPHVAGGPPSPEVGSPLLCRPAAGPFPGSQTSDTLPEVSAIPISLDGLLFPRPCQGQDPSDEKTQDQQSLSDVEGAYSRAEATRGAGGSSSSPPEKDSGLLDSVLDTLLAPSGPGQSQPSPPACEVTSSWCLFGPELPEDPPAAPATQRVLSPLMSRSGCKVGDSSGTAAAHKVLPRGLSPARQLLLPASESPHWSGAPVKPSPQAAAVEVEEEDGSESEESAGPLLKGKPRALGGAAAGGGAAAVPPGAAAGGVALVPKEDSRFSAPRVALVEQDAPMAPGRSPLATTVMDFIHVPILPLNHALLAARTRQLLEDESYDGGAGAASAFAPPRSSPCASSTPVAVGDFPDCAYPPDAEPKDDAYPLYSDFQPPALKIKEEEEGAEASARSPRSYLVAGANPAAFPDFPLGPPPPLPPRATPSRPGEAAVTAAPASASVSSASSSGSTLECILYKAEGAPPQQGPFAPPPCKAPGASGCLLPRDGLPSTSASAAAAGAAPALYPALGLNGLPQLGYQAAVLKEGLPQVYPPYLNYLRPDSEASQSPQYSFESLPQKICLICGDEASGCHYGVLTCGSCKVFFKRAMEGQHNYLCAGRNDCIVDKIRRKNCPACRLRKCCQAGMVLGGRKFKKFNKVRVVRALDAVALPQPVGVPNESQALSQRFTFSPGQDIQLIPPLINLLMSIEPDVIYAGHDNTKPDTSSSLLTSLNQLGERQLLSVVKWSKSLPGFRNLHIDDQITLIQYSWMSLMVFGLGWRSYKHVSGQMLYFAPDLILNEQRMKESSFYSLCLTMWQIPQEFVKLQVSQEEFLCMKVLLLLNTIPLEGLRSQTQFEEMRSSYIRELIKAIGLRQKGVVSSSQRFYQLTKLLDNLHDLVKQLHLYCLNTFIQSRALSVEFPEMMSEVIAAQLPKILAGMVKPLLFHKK
# In short: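 Readout is the blue/green (ch2/ch1) substrate cleavage ratio after 2 hours at room temperature, following 16 hr co-treatment of PR-bla HEK293T cells with compound and 1nM promegestone. Multiplexed CellTiter-Glo viability flags cytotoxicity; DMSO baseline.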
# [5] = target: Thyroid hormone receptor alpha (Rattus norvegicus) + Thyroid hormone receptor beta (Rattus norvegicus) (UniProt P18113+P63059); assay: TOX21_TR_LUC_GH3_Antagonist_Followup: Tox21 GH3 Thyroid Hormone Receptor Antagonism Luciferase Follow-Up Assay (AID 2283942)
# In short: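 Luminescence read-out (ONE-Glo, 30 min at room temperature) in GH3 reporter cells challenged with 1.0 nM T3 final. Compounds ran at 92 uM to 5nM over 15 concentrations for 24 h; DMSO served as negative control and baseline.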
# [6] = TOX21_TRB_BLA_Antagonist_Followup_viability: Viability Assessment in the Tox21 Thyroid Hormone Receptor beta Antagonism Beta-lactamase (BLA) Follow-Up Assay (AID 2283961)
# In short: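 Viability read as CellTiter-Glo ATP luminescence (loss of signal = cytotoxicity) in the same plates as the TRβ-bla readout. TRβ-LBD/GAL4 UAS-bla HEK293T cells were exposed to compounds, 11 concentrations in triplicate, for 18 h at 37C/5% CO2.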
# [7] = target: Retinoic acid receptor RXR-alpha (Homo sapiens) (UniProt P19793); assay: TOX21_TR_RXR_BLA_Antagonist_Followup_ratio: Tox21 Thyroid Hormone Receptor beta Retinoid X Receptor alpha (RXRa) Antagonism Beta-lactamase (BLA) Follow-Up Assay, Ratio (AID 2283972)
# Chain of Retinoic acid receptor RXR-alpha (Homo sapiens) (P19793 whole entry, looked up, the tested form may be a part): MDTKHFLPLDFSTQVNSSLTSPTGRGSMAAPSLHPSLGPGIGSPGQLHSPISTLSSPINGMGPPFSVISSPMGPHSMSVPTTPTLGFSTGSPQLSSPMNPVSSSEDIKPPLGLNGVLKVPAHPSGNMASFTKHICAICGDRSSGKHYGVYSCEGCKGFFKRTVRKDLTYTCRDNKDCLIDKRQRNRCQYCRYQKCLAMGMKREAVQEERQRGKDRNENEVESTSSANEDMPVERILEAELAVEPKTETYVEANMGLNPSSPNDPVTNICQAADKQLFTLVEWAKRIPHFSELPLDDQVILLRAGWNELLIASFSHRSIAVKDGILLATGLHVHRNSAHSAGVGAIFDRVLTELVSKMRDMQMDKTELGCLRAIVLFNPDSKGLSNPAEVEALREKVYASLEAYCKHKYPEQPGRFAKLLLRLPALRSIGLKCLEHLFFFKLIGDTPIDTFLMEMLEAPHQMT
# In short: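 Beta-lactamase reporter readout as cleaved/uncleaved substrate ratio (460:530 nm) after 2 h substrate loading at room temperature. GAL4-RXRa bla HEK293T cells were exposed 16 h at 37C to 11-point compound series; loss of signal scored against DMSO baseline.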
# [8] = TOX21_TR_RXR_BLA_Antagonist_Followup_viability: Viability Assessment in the Tox21 Thyroid Hormone Receptor beta Retinoid X Receptor alpha (RXRa) Antagonism Beta-lactamase (BLA) Follow-Up Assay (AID 2283979)
# In short: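 RXRa-bla HEK293T cells (2,500/well, phenol red-free DMEM, 2% charcoal-stripped FBS) were attached 5 h, then exposed to compounds at 11 concentrations in triplicate for 16 h at 37C. Viability measured by CellTiter-Glo ATP luminescence, bidirectional fitting versus DMSO.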
# [9] = target: Nucleoli Translocation, AR (gene 367) (UniProt P10275); assay: UPITT_HCI_U2OS_AR_TIF2_Nucleoli_Antagonist: University of Pittsburgh U2OS Androgen Receptor-Transcriptional Intermediary Factor 2 (AR-TIF2) Antagonism High Content Imaging Assay for Nucleoli Translocation (AID 2283997)
# Chain of Nucleoli Translocation, AR (gene 367) (P10275 whole entry, looked up, the tested form may be a part): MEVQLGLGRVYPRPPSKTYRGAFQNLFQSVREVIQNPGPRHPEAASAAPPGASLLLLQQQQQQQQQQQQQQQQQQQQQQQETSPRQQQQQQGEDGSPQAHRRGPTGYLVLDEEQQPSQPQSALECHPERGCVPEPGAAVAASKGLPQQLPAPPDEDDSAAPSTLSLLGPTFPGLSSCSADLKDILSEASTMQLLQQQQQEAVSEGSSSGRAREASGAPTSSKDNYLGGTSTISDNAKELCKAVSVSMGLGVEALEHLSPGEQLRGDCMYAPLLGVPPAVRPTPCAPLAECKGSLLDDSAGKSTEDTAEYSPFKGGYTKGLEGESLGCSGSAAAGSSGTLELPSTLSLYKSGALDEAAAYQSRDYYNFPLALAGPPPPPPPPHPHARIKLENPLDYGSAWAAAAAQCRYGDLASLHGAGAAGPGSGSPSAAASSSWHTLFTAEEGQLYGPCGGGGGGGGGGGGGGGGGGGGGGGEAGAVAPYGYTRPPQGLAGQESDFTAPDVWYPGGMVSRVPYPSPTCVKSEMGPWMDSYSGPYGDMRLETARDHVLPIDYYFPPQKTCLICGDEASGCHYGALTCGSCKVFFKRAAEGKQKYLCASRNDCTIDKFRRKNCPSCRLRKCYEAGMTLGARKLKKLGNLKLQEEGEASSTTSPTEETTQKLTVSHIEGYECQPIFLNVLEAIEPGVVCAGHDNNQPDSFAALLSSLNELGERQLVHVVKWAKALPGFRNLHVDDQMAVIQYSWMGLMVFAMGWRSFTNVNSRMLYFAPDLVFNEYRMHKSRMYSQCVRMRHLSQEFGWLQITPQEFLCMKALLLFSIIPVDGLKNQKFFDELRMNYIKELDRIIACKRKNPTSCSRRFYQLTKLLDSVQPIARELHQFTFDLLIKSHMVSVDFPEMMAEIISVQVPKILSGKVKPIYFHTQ
# In short: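 Compounds are added at 20 uM final concentration in 0.2% DMSO to U2OS cells carrying AR-RFP and TIF2-GFP fusions. Nucleolar AR-RFP fluorescence is then quantified by automated imaging. Antagonism is fitted positively against DHT baseline.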
# [10] = target: Ratio of Nucleoli Translocation and Cytoplasm, AR (gene 367) (UniProt P10275); assay: UPITT_HCI_U2OS_AR_TIF2_Nucleoli_Cytoplasm_Ratio_Antagonist: University of Pittsburgh U2OS Androgen Receptor-Transcriptional Intermediary Factor 2 (AR-TIF2) Antagonism High Content Imaging Assay for Ratio of Nucleoli Translocation and Cytoplasm (AID 2283999);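 also: antagonists lower the DHT-driven ratio of nucleolar to cytoplasmic red signal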
# Chain of Ratio of Nucleoli Translocation and Cytoplasm, AR (gene 367) (P10275 whole entry, looked up): as the sequence (P10275 whole entry, looked up, the tested form may be a part) above
# In short: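 High-content imaging of red fluorescence ratio, nucleoli versus cytoplasm, in U2OS expressing AR-RFP and TIF2-GFP, fitted relative to DHT. Compounds tested once at 20 uM final, then 0.195 to 50 uM final in serial dilution.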
# [11] = target: Ratio of Nucleoli Translocation and Cytoplasm, AR (gene 367) (UniProt P10275); assay: UPITT_HCI_U2OS_AR_TIF2_Nucleoli_Cytoplasm_Ratio_Agonist: University of Pittsburgh U2OS Androgen Receptor-Transcriptional Intermediary Factor 2 (AR-TIF2) Agonism High Content Imaging Assay for Ratio of Nucleoli Translocation and Cytoplasm (AID 2284000);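 also: hits raise the red nucleolar to cytoplasm ratio above vehicle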
# In short: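 Human osteosarcoma U2OS line, AR-RFP plus TIF2-GFP; compounds 0.195–50 uM final, 0.5% DMSO. Readout: nucleolar/cytoplasmic RFP ratio by HCI, positive direction vs DMSO baseline.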
# [12] = CCTE_Harrill_HTTr_Viability_MCF7: CCTE's 6-hour Cell Viability Assessment for the High-Throughput Transcriptomics (HTTr) Platform, in MCF-7 cells cultured in DMEM + 10% fetal bovine serum, Harrill Lab (AID 2284010; active = hit-call score of the fitted dose curve at least 0.9, where 1 is the maximum; inactive = score below 0.9)
# In short: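 Propidium iodide exclusion, imaged by high-content analysis, gauged viability after a six-hour exposure across eight concentrations. Cells were MCF-7 grown in DMEM with 10% fetal bovine serum; fits run in both directions against DMSO.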
# [13] = CCTE_Harrill_HTTr_Apoptosis_MCF7: CCTE's 6-hour Apoptosis Assessment for the High-Throughput Transcriptomics (HTTr) Platform, in MCF-7 cells cultured in DMEM + 10% fetal bovine serum, Harrill Lab (AID 2284011; active = hit-call score of the fitted dose curve at least 0.9, where 1 is the maximum; inactive = score below 0.9)
# In short: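 Read-out: CellEvent Caspase 3/7 Green signal by high content imaging, gain-of-signal indicating apoptosis. MCF-7 cells, DMEM + 10% FBS, eight-point dilution series, 6 h exposure. Curves fitted bidirectionally relative to DMSO negative control.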
# THRA (gene 7067) = THRA (gene 7067) (UniProt P10827); assay: TOX21_TRA_COA_Antagonist_Followup_ratio: Tox21 Thyroid Hormone Receptor alpha Antagonism through Coactivator Recruitment Follow-Up Assay, Ratio (AID 2283953)
# Chain of THRA (gene 7067) (P10827 whole entry, looked up, the tested form may be a part): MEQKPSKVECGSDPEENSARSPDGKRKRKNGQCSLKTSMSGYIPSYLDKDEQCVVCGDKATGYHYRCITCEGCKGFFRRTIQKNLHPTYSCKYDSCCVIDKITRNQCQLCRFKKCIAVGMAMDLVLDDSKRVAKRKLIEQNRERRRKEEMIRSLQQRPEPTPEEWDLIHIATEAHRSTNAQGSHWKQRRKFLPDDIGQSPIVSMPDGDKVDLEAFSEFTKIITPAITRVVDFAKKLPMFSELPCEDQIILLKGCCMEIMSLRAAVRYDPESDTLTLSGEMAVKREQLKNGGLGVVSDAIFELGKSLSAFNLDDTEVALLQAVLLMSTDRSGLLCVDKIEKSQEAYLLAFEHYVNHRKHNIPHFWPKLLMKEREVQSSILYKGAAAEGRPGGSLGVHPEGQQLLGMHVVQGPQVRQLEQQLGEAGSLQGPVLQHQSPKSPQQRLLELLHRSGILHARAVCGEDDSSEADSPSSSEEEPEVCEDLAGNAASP
# In short: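 GST-TRα LBD 2.5 nM, BSA 0.10%, + cpd; then FITC-SRC-2 peptide 200 nM + Tb-anti-GST Ab 2 nM. TR-FRET ratio 520/495 nm. Norm: DMSO = 0%, T3 = 100%.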
# THRB (gene 7068) = THRB (gene 7068) (UniProt P10828); assay: TOX21_TRB_COA_Antagonist_Followup_ratio: Tox21 Thyroid Hormone Receptor beta Antagonism through Coactivator Recruitment Follow-Up Assay, Ratio (AID 2283967)
# Chain of THRB (gene 7068) (P10828 whole entry, looked up, the tested form may be a part): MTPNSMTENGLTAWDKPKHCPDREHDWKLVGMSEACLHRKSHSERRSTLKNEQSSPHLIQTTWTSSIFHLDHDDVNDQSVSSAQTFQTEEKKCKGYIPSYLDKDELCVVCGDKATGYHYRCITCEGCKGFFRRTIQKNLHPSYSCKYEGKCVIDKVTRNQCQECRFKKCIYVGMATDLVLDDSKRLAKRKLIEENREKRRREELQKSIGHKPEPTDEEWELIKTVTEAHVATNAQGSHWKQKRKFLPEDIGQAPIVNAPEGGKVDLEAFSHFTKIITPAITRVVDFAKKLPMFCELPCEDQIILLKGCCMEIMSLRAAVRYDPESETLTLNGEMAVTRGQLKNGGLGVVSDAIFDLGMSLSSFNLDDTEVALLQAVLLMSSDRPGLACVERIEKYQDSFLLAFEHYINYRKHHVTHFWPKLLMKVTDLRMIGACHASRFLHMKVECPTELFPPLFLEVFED
# In short: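 GST-TRb LBD 5.0 nM + 0.10% BSA, compound added; fluorescein-SRC-2 peptide 200 nM, Tb-anti-GST Ab 2 nM. TR-FRET, ex 340 / em 520:495 ratio. Norm: DMSO 0%, T3 100%.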
smiles,measurement,setting,value
COC(=O)[C@@H]1CC2=CC(=O)CC[C@]2(C)[C@@]23O[C@@H]2C[C@@]2(C)[C@@H](CC[C@@]24CCC(=O)O4)[C@H]13,outcome,[1],inactive
same,outcome,[2],inactive
same,outcome,[3],inactive
same,outcome,[4],inactive
C/C=C1\C(=O)C[C@H]2[C@@H]3CCC4=CC(=O)CC[C@]4(C)[C@H]3CC[C@]12C,outcome,[1],inactive
same,outcome,[3],inactive
same,outcome,[4],inactive
C[C@@H]1CC(=O)NN=C1c1ccc(NN=C(C#N)C#N)cc1,AC50,PGR (gene 5241),17300 nM (active)
same,outcome,[1],inactive
same,outcome,[2],inactive
same,outcome,[3],inactive
same,outcome,[4],inactive
CCCC(=O)O[C@]1(C(=O)CO)CC[C@H]2[C@@H]3CCC4=CC(=O)CC[C@]4(C)[C@H]3[C@@H](O)C[C@@]21C,outcome,[1],inactive
NNc1nnc(Cc2ccncc2)c2ccccc12,outcome,[5],inactive
same,outcome,[6],inactive
same,outcome,[7],inactive
same,outcome,[8],inactive
CC(=O)OCC(=O)[C@@]1(O)[C@H](C)C[C@H]2[C@@H]3CCC4=CC(=O)C=C[C@]4(C)[C@@]3(F)[C@@H](O)C[C@@]21C,outcome,PGR (gene 5241),inactive
same,outcome,[1],inactive
same,outcome,[2],inactive
same,outcome,[3],inactive
CC1(C)OC(=O)Nc2ccc(Br)cc21,outcome,PGR (gene 5241),inactive
same,outcome,[1],inactive
same,outcome,[2],inactive
O=C1NC(=O)c2ccc3c4ccc5c6c(ccc(c7ccc1c2c73)c64)C(=O)NC5=O,outcome,[9],inactive
same,outcome,[10],inactive
same,outcome,[11],inactive
same,outcome,[12],inactive
same,outcome,[13],inactive
O=C(O)c1cccnc1Nc1cccc(C(F)(F)F)c1,outcome,[5],inactive
same,outcome,THRA (gene 7067),inactive
same,outcome,[6],inactive
same,outcome,THRB (gene 7068),inactive
same,outcome,[7],inactive
same,outcome,[8],inactive
COc1cc(NCc2ccc3nc(N)nc(N)c3c2C)cc(OC)c1OC,outcome,[5],inactive
same,outcome,THRA (gene 7067),inactive
same,AC50,[6],1460 nM (active)
same,outcome,THRB (gene 7068),inactive
same,AC50,[7],1760 nM (active)
same,AC50,[8],1770 nM (active)
CCCCOC(=O)/C=C/C(=O)OCCCC,outcome,[12],inactive
same,outcome,[13],inactive
CCOC(=O)c1ccccc1C(=O)O,outcome,[12],inactive
same,outcome,[13],inactive
CO[Si](OC)OC,outcome,[12],inactive
same,outcome,[13],inactive
O=C[C@H](O)[C@@H](O)[C@@H](O)CO,outcome,[12],inactive
same,outcome,[13],inactive
CC(=CC(C)(C)C)CC(C)(C)C,outcome,[12],inactive
same,outcome,[13],inactive
Nc1nc2nc[nH]c2c(=O)[nH]1,outcome,[12],inactive
same,outcome,[13],inactive
CCC(=O)O[C@H]1[C@H](O[C@@H]2[C@@H](C)[C@H](O[C@H]3C[C@@](C)(OC)[C@@H](O)[C@H](C)O3)[C@@H](C)C(=O)O[C@H](CC)[C@@](C)(O)[C@H](O)[C@@H](C)C(=O)[C@H](C)C[C@@]2(C)O)O[C@H](C)C[C@@H]1N(C)C,outcome,[12],inactive
same,outcome,[13],inactive
CC(=O)c1cccc2ccccc12,outcome,[12],inactive
same,outcome,[13],inactive
CCOC(=O)C(C)CC (stereo unspecified),outcome,[12],inactive
same,outcome,[13],inactive
CCCCCCCCCCCC[N+](C)(C)[O-],outcome,[12],inactive
same,outcome,[13],inactive
O=C(O)c1ccccc1C(=O)OC1CCCCC1,outcome,[12],inactive
same,outcome,[13],inactive
NC[C@H](O)c1ccc(O)c(O)c1,outcome,[12],inactive
same,outcome,[13],inactive
COc1c2occc2c(OC)c2c(=O)cc(C)oc12,outcome,[12],inactive
same,outcome,[13],inactive
C/C(=C\c1ccc(C(=O)O)cc1)c1ccc2c(c1)C(C)(C)CCC2(C)C,outcome,[12],inactive
same,outcome,[13],inactive
CCOCCOC(=O)C=Cc1ccc(OC)cc1,outcome,[12],inactive
same,outcome,[13],inactive
